Experimental findings from PubChem BioAssay (Tox21) are described below.

The structures appear in SMILES notation. Results filed as inconclusive are left out. Unmarked numbers belong to inactive results. The source made the active and inactive calls. Unless noted, the call rests on the fitted dose curve; in most records, active means well fitted cell-killing curve with a large enough effect in the repeat runs; inconclusive means weak or mixed curves, or effect the other way; inactive means no such curve, though single readings can be large or run the other way.
On the % scale 0 is the no-effect control and ±100 the full control effect; potency means the concentration at half of the fitted maximal effect.

Sequence of Glucocorticoid receptor (Homo sapiens) (P04150 whole entry, looked up): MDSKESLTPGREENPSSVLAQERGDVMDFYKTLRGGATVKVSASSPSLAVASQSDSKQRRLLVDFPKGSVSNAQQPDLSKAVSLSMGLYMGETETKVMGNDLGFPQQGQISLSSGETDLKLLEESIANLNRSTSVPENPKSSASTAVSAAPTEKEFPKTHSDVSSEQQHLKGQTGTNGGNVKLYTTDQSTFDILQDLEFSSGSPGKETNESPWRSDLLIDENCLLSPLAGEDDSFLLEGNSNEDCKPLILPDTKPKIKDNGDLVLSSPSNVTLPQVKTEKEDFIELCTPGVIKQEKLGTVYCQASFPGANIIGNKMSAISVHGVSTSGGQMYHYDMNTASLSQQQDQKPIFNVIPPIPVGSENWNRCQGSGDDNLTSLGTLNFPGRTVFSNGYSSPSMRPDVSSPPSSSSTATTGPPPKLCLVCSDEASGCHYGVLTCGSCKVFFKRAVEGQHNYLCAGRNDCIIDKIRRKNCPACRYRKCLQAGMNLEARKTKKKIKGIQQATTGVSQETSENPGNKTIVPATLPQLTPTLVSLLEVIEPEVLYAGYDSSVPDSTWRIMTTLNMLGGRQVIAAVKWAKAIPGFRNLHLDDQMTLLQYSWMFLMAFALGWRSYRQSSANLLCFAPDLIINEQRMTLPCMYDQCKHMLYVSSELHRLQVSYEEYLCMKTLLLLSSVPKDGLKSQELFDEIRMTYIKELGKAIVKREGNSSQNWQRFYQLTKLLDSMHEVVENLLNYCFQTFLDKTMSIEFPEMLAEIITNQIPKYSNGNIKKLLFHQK

The target of the first experiment is Glucocorticoid receptor (Homo sapiens) (UniProt P04150). Nature of the experiment: qHTS assay to identify small molecule agonists of the glucocorticoid receptor (GR) signaling pathway (AID 720691; active means well fitted activation curve with a large enough effect in the signal ratio in the repeat runs, not every such curve was filed as active; the % refers to the signal ratio). To be noted: GR-bla HeLa, beta-lactamase reporter ratio, 18 h; activation: at 62.4 µM (top of the series). The essentials:
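GR-bla HeLa cells (beta-lactamase reporter under glucocorticoid response element) were plated 4 h at 37 C/5% CO2, given compounds in DMSO, and incubated 18 h at 37 C. LiveBLAzer B/G FRET substrate was added for 2 h at room temperature, then fluorescence intensity read.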
As to `Cc1c([N+](=O)[O-])c(C)c([N+](=O)[O-])c(C(C)(C)C)c1[N+](=O)[O-]`, the “activation” value is -2.06%. Turning to `CCOP(=O)(Sc1ccccc1)Sc1ccccc1`, the “activation” value is 4.03%. In the case of `c1ccc2c(c1)cc1ccc3cccc4ccc2c1c34`, the Potency was 25 µM [fluorescent] (active). Consider `Oc1cc(Cl)cc(Cl)c1`, for which the “activation” value was -4.78% [at 79.2 µM]. As for `COc1ccc2[nH]cc(CCN(C(C)C)C(C)C)c2c1`, the “activation” value is 7.71% [at 79.2 µM]. For the compound `CCNc1nc(NC(C)C(C)C)nc(SC)n1` (centres undefined), the “activation” value was -1.69%. As to `Nc1cc(Cl)ccc1Cl`, the “activation” value is 0.229%. As to `NC1CCC(CC2CCC(N)CC2)CC1` (centres undefined), the “activation” value is 4.12%. Turning to `c1ccc2nc(N3CCNCC3)ccc2c1`, the “activation” value is -8.88%. For the compound `CCCCN(CCCC)C(=S)[S-].CCCCN(CCCC)C(=S)[S-].[Ni+2]`, the “activation” value is -2.69%. For the compound `O=C(Nc1ccc(F)cc1F)c1cccnc1Oc1cccc(C(F)(F)F)c1`, the “activation” value is -6.3% [at 79.2 µM].

Consider `CC(C)=CC1C(C(=O)OC(C#N)c2cccc(Oc3ccccc3)c2)C1(C)C` (centres undefined), for which the “activation” value is -1.41%. With `C=Cc1cccc(CCl)c1`, the “activation” value was -2.54% [at 79.2 µM]. `C[C@H]1[C@H](c2ccc(Cl)cc2)SC(=O)N1C(=O)NC1CCCCC1`: the “activation” value was 4.63%. As to `CCOC(=O)Cc1ccccc1`, the “activation” value was 0.336%. As to `CC(C)Br`, the “activation” value is -3.02%.

As for `c1csc(-c2ccc(-c3cccs3)s2)c1`, the Potency is 49 µM (active). `ClC(Cl)C(Cl)(Cl)Cl`: the “activation” value is -1.65%.

Another experiment shares this target. Nature of the experiment: qHTS assay to identify small molecule antagonists of the glucocorticoid receptor (GR) signaling pathway (AID 720692; active means well fitted inhibition curve with a large enough effect in the signal ratio in the repeat runs, not every such curve was filed as active; the % refers to the signal ratio). The settings on record: GR-bla HeLa, beta-lactamase FRET ratio, dexamethasone-stimulated, 18 h; series mostly up to 58.5 µM; activity change, negative = inhibition: at the top concentration. The essentials:
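GR-bla HeLa cells (beta-lactamase reporter under glucocorticoid response element) were pre-plated 4 h at 37 C, treated with compounds plus 5 nM dexamethasone (final) for 18 h, then read by LiveBLAzer B/G FRET fluorescence after 2 h.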
In the case of `Cc1c([N+](=O)[O-])c(C)c([N+](=O)[O-])c(C(C)(C)C)c1[N+](=O)[O-]`, the “activity change, negative = inhibition” value was -5.73%. In the case of `CCOP(=O)(Sc1ccccc1)Sc1ccccc1`, the “activity change, negative = inhibition” value is 19.6%. On to `Oc1cc(Cl)cc(Cl)c1`, for which the “activity change, negative = inhibition” value is 18.1% [at 78.9 µM]. For the compound `CC(C)N(C(=O)CCl)c1ccccc1`, the Potency was 24.5 µM (active). Take `CCNc1nc(NC(C)C(C)C)nc(SC)n1` (centres undefined): the “activity change, negative = inhibition” value is 2.02%. With `Nc1cc(Cl)ccc1Cl`, the “activity change, negative = inhibition” value is 9.36%. The same measure, in the same setting: next, `NC1CCC(CC2CCC(N)CC2)CC1` (centres undefined): -7.09%.

With `c1ccc2nc(N3CCNCC3)ccc2c1`, the “activity change, negative = inhibition” value is 2.76%.

In the case of `CCCCN(CCCC)C(=S)[S-].CCCCN(CCCC)C(=S)[S-].[Ni+2]`, the “activity change, negative = inhibition” value was -22%. On to `O=C(Nc1ccc(F)cc1F)c1cccnc1Oc1cccc(C(F)(F)F)c1`, for which the “activity change, negative = inhibition” value was -5.4% [at 78.9 µM]. In the case of `C=Cc1cccc(CCl)c1`, the “activity change, negative = inhibition” value is -1.9% [at 78.9 µM]. As to `CCOC(=O)Cc1ccccc1`, the “activity change, negative = inhibition” value is -1.8%.

`Brc1cccc(-c2ccccc2)c1`: the “activity change, negative = inhibition” value is -0.288% [at 78.9 µM]. Turning to `CC(C)Br`, the “activity change, negative = inhibition” value was -11.7%.

On to `ClC(Cl)C(Cl)(Cl)Cl`, for which the “activity change, negative = inhibition” value was -6.59%.

Test system in the next experiment: not listed separately
The experiment in a line: qHTS assay to identify small molecule antagonists of the glucocorticoid receptor (GR) signaling pathway - cell viability counter screen (AID 720693). Further: nearly all actives have a fitted effect of over 55% in size. To be noted: GR-bla HeLa viability, CellTiter-Glo luminescence, 18 h, with 5 nM dexamethasone present; series mostly up to 58.5 µM; viability change, negative = cytotoxic: at the top concentration.
Turning to `Cc1c([N+](=O)[O-])c(C)c([N+](=O)[O-])c(C(C)(C)C)c1[N+](=O)[O-]`, the “viability change, negative = cytotoxic” value is -21.8%.

With `N#CC(C#N)=NNc1cccc(Cl)c1`, the Potency was 6.92 µM (active). In the case of `Brc1ccc(Oc2ccc(Br)cc2Br)c(Br)c1`, the “viability change, negative = cytotoxic” value was -7.28%. Regarding `CCOP(=O)(Sc1ccccc1)Sc1ccccc1`, the “viability change, negative = cytotoxic” value was 9.1%. As for `CC(=O)[O-].CC(=O)[O-].CC(=O)[O-].[Cr+3]`, the “viability change, negative = cytotoxic” value is -1.56%. For the compound `Cc1cc2c3c(c1)C(c1ccccc1)=N[C@@H](NC(=O)c1ccncc1)C(=O)N3CC2`, the “viability change, negative = cytotoxic” value was -7.26%. The same measure, in the same setting: in the case of `COc1ccc2[nH]cc(CCN(C(C)C)C(C)C)c2c1` it was -0.217% [at 78.9 µM]. With `O=C1C2(Cl)C3(Cl)C4(Cl)C(Cl)(Cl)C5(Cl)C3(Cl)C1(Cl)C5(Cl)C24Cl` (centres undefined), the Potency was 24.1 µM (active). Turning to `CC(C)N(C(=O)CCl)c1ccccc1`, the Potency is 54.9 µM (active). Turning to `CCNc1nc(NC(C)C(C)C)nc(SC)n1` (centres undefined), the “viability change, negative = cytotoxic” value was -3.25%.

As for `CCCN`, the “viability change, negative = cytotoxic” value was 23% [at 78.9 µM].
